The record followed here is the supplement of paper PMC6555819.

This assay relates to RARb:RXRa (NR concentration 270 nM, RXRa partner concentration 90 nM). The experiment in a line: PBM binding z-score (relative to random genomic background probes); higher = stronger binding; sequences stand for … in GC…GCGATTGACAGCGTAGAATGAAGG
In short, it runs like this: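 On custom Agilent 4×180K arrays, double-stranded probes with 34-nt variable regions carried direct-repeat seeds, single-nucleotide variants, half-site ablations or random human genomic background. Ligand-free nuclear receptor dimers were applied for 1 h, and binding was read with antibodies against each partner (one per run). Binding z-scores come from regression-normalized fluorescence, with the random background probes as reference.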
ATATGTAGGTTAGCTGTGGTCATTCAGACTAGGC had a PBM binding z-score of 1.2.

Sequence TCTCGGAGGACACGAAAGGTCAGCGCTCGACATC showed a PBM binding z-score of 4.42.

TCCTGTAGATCAAAGGTTAAGAAAGCCGAAGCCT displayed a PBM binding z-score of 1.78.

On to TCTAGTTGGTCGAAGGTCACACACTCGAAATGCG, for which the PBM binding z-score stood at 3.51.

For TCATATAGGTAAAGGTGAAAGTCGAACGATATGA, the PBM binding z-score came out at 2.1.

TAGCCTAGGTCATTCATGGGCCAGTATAGAAAGC displayed a PBM binding z-score of 3.66.

In turn, AGAATGAGCTTATACGTAGATCAGGGAAGAAAGT registered a PBM binding z-score of -1.13.

The sequence GCGACTGGGGCAAAGCAGGTTACCATAAGGTTGG had a PBM binding z-score of 0.93.

ACTAGTTTGTCAGCTGAGGTCACACACAATTCGG: the PBM binding z-score came out at 3.28.

ATACCAAGGTGTTCGTGAGGTCGTTGATACTAAC displayed a PBM binding z-score of 0.861.

CCAGACAGGTGAAAGGTAAGTCAGTCTGGTACGC showed a PBM binding z-score of 1.14.

AGAATGAGGTTATACGTATATCAGGGAAGAAAGT returned a PBM binding z-score of 1.44.

As for GCTATTAGTTGAAAGGGCTACCGAATGATTCTCG, the PBM binding z-score came out at 0.408.

Turning to CCTACTGGGCCAAAGGTCATTGTTTCCAATGCTC, the PBM binding z-score turned out to be 4.16.

The sequence GCTAGCAGGCCATTTGGGTCTCTCAATGACGGGC displayed a PBM binding z-score of 0.0129.

Consider TCGAGTAGGTTAGTTGGGGCATTCAGCCAACATA, for which the PBM binding z-score turned out to be 0.529.

In turn, AATACAGGGCCACTAGGCCAGAGTAGGTACGAAT had a PBM binding z-score of 0.772.

For ATACGTAGGTTAGCTGGGGTCATTCAGACTAGGC, the PBM binding z-score came out at 2.93.

GCTAGTTGGCCAGTAAAAGGTCACACACCGGTCG: the PBM binding z-score is 4.07.

TGTCAAAGTTCAGAGGTAACGTAAGTATCCACAC gave a PBM binding z-score of 4.36.

Regarding ATCTCTAGGTCAGACTCAGTTCAGTGAAGAACGC, the PBM binding z-score was 3.51.

For the sequence TCACATAGGTAAAAGGTGAAAGTCGGTGTGGTAA, the PBM binding z-score came out at 1.92.

In the case of TCTTGTAGATGAATAGAGGTTAAGAAAGTGCGCT, the PBM binding z-score came to 1.01.

AGAATTAGGTTACCAAAGATCAGGGAAACGCTTG: the PBM binding z-score was 1.25.

Sequence ATCTCTAAGTAAAGTTCAGTGAAAGATCGATAGA returned a PBM binding z-score of 2.63.

In the case of AATAGAGGGTCACTAGGCCAGAGTAGGTACGAAT, the PBM binding z-score came out at 3.69.

Consider AGAACGAGGGCACGCTGATTTGATAGCAGAGTAG, for which the PBM binding z-score turned out to be 2.67.

For the sequence GGAACGAGGGCAAGTTGATGGCAGAGTTTGATGG, the PBM binding z-score stood at 2.47.

Sequence CCTAGTTGGTCAATGTCACACACGCTATAGGTAC came in with a PBM binding z-score of 1.4.

Consider TCATTTAGGTAATACAGGTGAAAGTCGGCATCTA, for which the PBM binding z-score turned out to be 1.07.

In turn, CCTTACGGGTTACTGACAGGTTATAGCATTTGGA yielded a PBM binding z-score of 0.924.

On to ACTATTCGTTGACTTAGGGCAACCGATACGACGC, for which the PBM binding z-score is 0.866.

ACCTCTAGGTAAGACTCAGTTCAGTGAAGAACGC displayed a PBM binding z-score of -0.0918.

CGTCCAAGGTCAATGCTAGGTCAGTGAAAGCATT gave a PBM binding z-score of 5.23.

The sequence ACTATTAGTTGAGACGAGGGCAACCGCTAGGTTG displayed a PBM binding z-score of 1.15.

Regarding TCTTGTAGATCAAAAGAGGTTAAGAAAGTGCGCT, the PBM binding z-score turned out to be 0.887.

As for CGAACGAGGGCATGAGTTGAGAGCAAATGCCGAT, the PBM binding z-score came out at 2.05.

As to GCTATTAGTTGAAAGGGCAACCAAATGATTCTCG, the PBM binding z-score stood at 2.13.

For CAAACTAGGTCAAAGGTCAAAGGCGAGCCAACCA, the PBM binding z-score is 5.86.

In turn, GCTTGTAGATCAACGTTAAGAAAGACTAAGCTAA registered a PBM binding z-score of -0.508.
